The values below come from ChEMBL document CHEMBL4888484, “Replenishing the malaria drug discovery pipeline: Screening and hit evaluation of the MMV Hit Generation Library 1 (HGL1) against asexual blood stage Plasmodium falciparum ,using a nano luciferase reporter read-out” (2022).

The structures appear in SMILES notation. In all, about 4,800 compounds went through this assay and about 410 (8.5%) showed an effect of 50% or more. The full list was thinned out, with strong results kept by preference.

This assay has as its system Plasmodium falciparum. Briefly: Confirmatory screen in NF54 pLDH assay, in single point, at 2uM, 72h. The class given is functional, Erythrocyte. The following applies: timepoint 72 hour.
Take `CN1CCC2(CC1)CNc1ccccc12`: the “% Inhibition” value is listed as 0%.

`O=C(NC[C@H]1C[C@@H]2CC[N@]1C[C@@H]2CN1CCC(Cc2ccccc2)CC1)Nc1ccccc1`: the “% Inhibition” value amounted to 27%.

On to `CN(C)C(=O)Oc1cccc2ccc(CN3CCC(N4CCN(c5ccc(C(F)(F)F)cn5)CC4)CC3)nc12`, for which the “% Inhibition” value is 5%.

For the compound `CC(=O)N(C1CCN(Cc2ccccc2)CC1)C1(C(=O)Nc2ccc3[nH]ccc3c2)CCN(C)CC1`, the “% Inhibition” value was found to be 101%.

Consider `Cc1ccc(C2CC(c3cccnc3)Nc3ncnn32)cc1` (stereo unspecified), for which the “% Inhibition” value turned out to be 7%.

For `C=CC1CN2CCC1CC2C12Nc3ccccc3C1(O)CCO2` (stereo unspecified), the “% Inhibition” value is listed as -15%.

On to `CCOc1ccccc1NC(=O)c1cn(Cc2ccc(N)cc2)cn1`, for which the “% Inhibition” value worked out at 6%.

For `O=C1NC(=O)C2(Cc3cccc(F)c3N3CCC(c4ccccc4)CC32)C(=O)N1c1ccccc1` (stereo unspecified), the “% Inhibition” value was determined as -18%.

For `CN1CC[C@]2(CCN(c3ccnc4ccsc34)C2)C1`, the “% Inhibition” value is given as 97%.

Consider `COC(=O)c1cc(OC)cc2[nH]c(=O)oc12`, for which the “% Inhibition” value was -17%.

For `CN(C)c1ccccc1NS(=O)(=O)c1c(Br)cc2[nH]c(=O)oc2c1Cl`, the “% Inhibition” value is given as 2%.

Turning to `COc1ccc(CCN2C(=O)NC(=O)[C@@]3(Cc4c(ccc5ccccc45)N(C)C3)C2=O)cc1OC`, the “% Inhibition” value turned out to be 6%.

Consider `Cc1cc(C(=O)NC2CC(C)n3ccnc32)nn1C(C)C` (stereo unspecified), for which the “% Inhibition” value is 70%.

Consider `COc1cc(OCC(=O)N2CCN([C@@H](C)Cc3ccccc3)CC2)cc(OC)c1OC`, for which the “% Inhibition” value is reported as 3%.

For the compound `CN1CC2(CN(Cc3cnc4ccc(Cl)cn34)C2)OC1=O`, the “% Inhibition” value is 6%.

Regarding `O=C1NC(=O)C2(Cc3cc(C(F)(F)F)ccc3N3CCCCC32)C(=O)N1c1ccccc1` (stereo unspecified), the “% Inhibition” value came to -21%.

For `CC1CNCC(C)N1Cc1csc(C2CC2)n1` (stereo unspecified), the “% Inhibition” value amounted to -9%.

Take `O=C(Cc1cnc2ccccn12)N1C[C@H]2CC[C@@H](C1)N(Cc1ccccn1)C2`: the “% Inhibition” value is 20%.

As for `CC(CCc1ccccc1)N1C(=O)NC(=O)C2(Cc3c(ccc4ccccc34)N(C)C2)C1=O` (stereo unspecified), the “% Inhibition” value is recorded as 6%.

Take `CCn1cnc2c(N3C4CCC3C(C(=O)OC(C)(C)C)C4)ncnc21` (stereo unspecified): the “% Inhibition” value is -8%.

For `COc1ccc(-c2csc(-n3cc(C4=CCN(CCO)CC4)cn3)n2)cc1`, the “% Inhibition” value is reported as 40%.

Regarding `CCN(CC)C(=O)Oc1cc2nnnn2nc1-c1ccccc1`, the “% Inhibition” value came to 6%.

Turning to `COc1ccc(N2C[C@H]2c2ccncc2)cc1`, the “% Inhibition” value is on record as 12%.

Take `CN1CCc2nc3ccc(F)cc3c(C(N)=O)c2C1`: the “% Inhibition” value is given as -10%.

Consider `CCCC(=O)N(C(=O)CCC)c1ccc2[nH]c(=O)oc2c1`, for which the “% Inhibition” value is on record as -1%.

Consider `CCC(CC)c1cc([C@H]2CN3CC[C@H]2C[C@@H]3CO)nc(-c2ccncc2)n1`, for which the “% Inhibition” value is recorded as 24%.

The % Inhibition is the change of the read-out against control, counted positive when it falls.
